Laboratory results taken from PubChem BioAssay (NCATS).
Results filed as inconclusive are left out. The source made the active and inactive calls. Unless noted, the call rests on the fitted dose curve; in most records, active means well fitted curve in the direction sought with a large enough effect; inconclusive means small, poorly fitted or top-dose-only effect, or another doubt; inactive means no such curve, though single readings can be large; an effect the other way counts as inactive or inconclusive.

Tests used:
[1] = target: Alpha-galactosidase A (Homo sapiens) (UniProt P06280); experiment: Counterscreen for Glucocerebrosidase Inhibitors: qHTS Assay for Human alpha-Galactosidase at pH 4.5 (AID 992); further: 0% is about no effect
Alpha-galactosidase A (Homo sapiens), sequence (P06280 whole entry, looked up): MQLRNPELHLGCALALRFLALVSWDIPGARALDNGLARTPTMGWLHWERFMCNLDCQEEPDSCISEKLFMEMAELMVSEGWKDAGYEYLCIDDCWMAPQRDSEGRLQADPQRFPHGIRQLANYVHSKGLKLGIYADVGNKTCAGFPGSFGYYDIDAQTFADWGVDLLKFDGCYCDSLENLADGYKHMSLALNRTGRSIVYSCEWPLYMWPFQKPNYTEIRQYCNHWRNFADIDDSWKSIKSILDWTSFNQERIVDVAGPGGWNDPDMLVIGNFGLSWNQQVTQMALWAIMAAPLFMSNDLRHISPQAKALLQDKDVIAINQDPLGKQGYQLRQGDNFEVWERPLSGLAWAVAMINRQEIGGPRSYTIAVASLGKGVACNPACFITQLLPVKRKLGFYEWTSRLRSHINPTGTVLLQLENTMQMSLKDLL
How it was run: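 Read-out is 4-methylumbelliferone fluorescence (365 nm excitation, 440 nm emission) after a pH 10 NaOH/glycine stop. Reactions held 2 nM enzyme and 80 uM substrate at pH 4.5 for 20 min at room temperature.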

[2] = target: alpha-glucosidase (Oryza sativa, rice) (UniProt Q653V4); experiment: Counterscreen for Glucocerebrosidase Inhibitors: qHTS Assay for Rice alpha-Glucosidase at pH 5.0 (AID 997);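 further: 0% = full activity with enzyme and -100% = basal without enzyme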
How it was run: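 Rice alpha-glucosidase (4 nM final) with 400 uM 4-methylumbelliferyl-alpha-D-glucopyranoside in citrate buffer pH 5.0, 20 min at room temperature, stopped at pH 10; fluorescence 365/440 nm, compounds 0.7 nM–77 uM, AC50 from Hill fits.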

[3] = target: Alpha-galactosidase (Coffea arabica) (UniProt Q42656); experiment: Counterscreen for Glucocerebrosidase Inhibitors: qHTS Assay for Coffee Bean alpha-Galactosidase at pH 5.9 (AID 998);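 further: plate controls were uninhibited enzyme for no effect and no-enzyme basal signal for full effect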
Alpha-galactosidase (Coffea arabica), sequence (Q42656 whole entry, looked up): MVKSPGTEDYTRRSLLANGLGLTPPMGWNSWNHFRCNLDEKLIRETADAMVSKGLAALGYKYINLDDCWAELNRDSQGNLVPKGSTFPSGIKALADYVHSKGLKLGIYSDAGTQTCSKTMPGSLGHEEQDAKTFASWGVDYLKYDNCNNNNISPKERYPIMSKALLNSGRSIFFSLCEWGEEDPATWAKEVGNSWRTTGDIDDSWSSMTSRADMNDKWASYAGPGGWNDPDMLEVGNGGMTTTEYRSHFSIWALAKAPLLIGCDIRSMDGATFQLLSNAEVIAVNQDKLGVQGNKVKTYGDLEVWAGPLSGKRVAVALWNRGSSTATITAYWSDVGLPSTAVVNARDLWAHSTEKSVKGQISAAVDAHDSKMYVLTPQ
How it was run: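 Green coffee bean enzyme (2 nM final) was incubated with compounds (0.7 nM–77 uM) and 4-methylumbelliferyl alpha-D-galactopyranoside (80 uM) in citrate buffer pH 5.9, 20 min at room temperature. High-pH stop; fluorescence 365/440 nm; AC50 from Hill fits.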

[4] = qHTS Assay for Lipid Storage Modulators (AID 1519; calls by dose curve; on activity change, negative = inhibition: on the % scale 0 is the no-effect control and ±100 the full control effect); conditions: Drosophila S3 cells, BODIPY lipid droplet/cell ratio, laser cytometry, cells loaded with oleic acid
How it was run: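 Cells seeded at 5,000 per well were treated with compounds over a concentration series and loaded with oleic acid (400 uM, as added). Lipid droplet fluorescence (488 nm excitation, 500-530 nm channel) was read by laser-scanning cytometry and normalized to 20 uM Triacsin C.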

[5] = target: DNA repair nuclease/redox regulator APEX1 (Homo sapiens) (UniProt P27695); experiment: qHTS Validation Assay for Inhibitors of the Human Apurinic/apyrimidinic Endonuclease 1 (APE1) (AID 1705;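 further: TAMRA fluorescence gain over two minutes as APE1 cuts a quenched THF abasic duplex; on the % scale 0 is the no-effect control and ±100 the full control effect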)
DNA repair nuclease/redox regulator APEX1 (Homo sapiens), sequence (P27695 whole entry, looked up): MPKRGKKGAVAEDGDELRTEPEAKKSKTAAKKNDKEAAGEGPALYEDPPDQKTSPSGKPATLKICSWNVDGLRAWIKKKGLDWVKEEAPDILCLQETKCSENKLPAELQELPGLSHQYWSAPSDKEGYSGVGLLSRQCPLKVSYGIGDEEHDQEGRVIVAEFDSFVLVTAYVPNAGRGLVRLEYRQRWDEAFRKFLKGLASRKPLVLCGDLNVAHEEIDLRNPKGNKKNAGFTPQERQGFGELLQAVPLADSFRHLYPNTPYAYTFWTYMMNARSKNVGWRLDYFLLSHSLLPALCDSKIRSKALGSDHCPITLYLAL
How it was run: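 Read-out: TAMRA fluorescence (525 nm ex, 598 nm em) from cleavage of a quenched THF abasic-site duplex, 50 nM final; activity taken as intensity change between third and first of three reads 60 s apart.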

[6] = Counterscreen for APE1 Inhibitors: Fluorescent Dye Displacement Validation Assay (AID 1707); further: potency means the concentration at half of the fitted maximal effect;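 on activity change, negative = inhibition: plate controls were ThO with dsDNA and no compound for no effect and ThO without dsDNA for full effect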
How it was run: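 ThO 250 nM + dsDNA 50 nM (THF abasic site, 5'-TAMRA), Tris-HCl pH7.5/50mM NaCl/2 mM MgCl2/0.01% Tween-20; compounds pin-transferred; ex 480/em 540 nm endpoint. Neutral = no compound; no-DNA ThO wells = negative control.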

[7] = qHTS for differential inhibitors of proliferation of Plasmodium falciparum line GB4 (AID 1816); conditions: Potency: Plasmodium falciparum GB4 proliferation inhibition;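 further: parasite growth measured after 72 h incubation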; further: potency means the concentration at half of the fitted maximal effect;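 on activity change, negative = inhibition: 0% = vehicle DMSO and -100% = reference inhibitor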
[8] = qHTS for differential inhibitors of proliferation of Plasmodium falciparum line 3D7 (AID 1876); further: potency means the concentration at half of the fitted maximal effect
[9] = qHTS for differential inhibitors of proliferation of Plasmodium falciparum line W2 (AID 1883); conditions: Potency: Plasmodium falciparum W2 proliferation inhibition;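 further: parasites grown with compound for 72 h before lysis and staining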; further: potency means the concentration at half of the fitted maximal effect;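 on activity change, negative = inhibition: 0% = vehicle wells and -100% = control inhibitor wells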
[10] = qHTS for differential inhibitors of proliferation of Plasmodium falciparum line HB3 (AID 1886); conditions: Potency: Plasmodium falciparum HB3 proliferation inhibition;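 further: parasites grown with compound for 72 h before SYBR Green readout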; further: potency means the concentration at half of the fitted maximal effect;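 on activity change, negative = inhibition: plate controls were vehicle for no effect and reference inhibitor for full effect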
[11] = qHTS Assay for Modulators of Human Peripheral Myelin Protein 22 (PMP22) Expression/Activity (AID 1967; active means well fitted curve in the direction sought with a large enough effect in the signal ratio; the % refers to the signal ratio;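 further: 0% = untreated cells and 100% end not stated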)
How it was run: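 Mouse MSC80 Schwann line, Pmp22 promoter–CBG68 reporter, EF-alpha–CBR internal control. 24h compound exposure, 37 °C/5% CO2, DMEM + 10% FBS. Readout: corrected green/red luminescence ratio, normalized to untreated cells; concentration-response curves fitted and classified.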

[12] = Validation of Assay for Modulators of Lamin A Splicing (AID 1459; active means well fitted curve in the direction sought with a large enough effect in the signal ratio; the % refers to the signal ratio;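 further: cells exposed to compound for two days before reading; 0% is about no effect; ratio rise marks activators and ratio drop marks inhibitors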)
How it was run: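 Readout: ratio of GFP (500-530 nm) to RFP (575-640 nm) total object intensity by 488 nm laser-scanning cytometry after 48 hrs. Cells were HeLa S3 clones carrying lamin A-EGFP minigene plus DsRed2 viability reporter; vehicle 0.5% DMSO final.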

[13] = qHTS for differential inhibitors of proliferation of Plasmodium falciparum line 7G8 (AID 1815);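 further: parasite growth measured after three days of incubation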; further: potency means the concentration at half of the fitted maximal effect;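 on activity change, negative = inhibition: plate controls were vehicle wells for no effect and reference inhibitor wells for full effect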
[14] = qHTS for differential inhibitors of proliferation of Plasmodium falciparum line D10 (AID 1877);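 further: parasites grown with compound for 72 h before DNA staining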; further: potency means the concentration at half of the fitted maximal effect;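 on activity change, negative = inhibition: plate controls were vehicle wells for no effect and reference inhibitor wells for full effect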
[15] = qHTS for differential inhibitors of proliferation of Plasmodium falciparum line Dd2 (AID 1882); conditions: Potency: Plasmodium falciparum Dd2 proliferation inhibition; further: nearly all actives have a fitted effect of over 65% in size; further: potency means the concentration at half of the fitted maximal effect;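 on activity change, negative = inhibition: compound exposure of 72 h on infected erythrocytes; plate controls were DMSO vehicle for no effect and 0.29 µM artemisinin for full effect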
How it was run: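 SYBR Green I DNA fluorescence read-out, ex 485/em 535 nm. Signals were normalized to 0.29 uM artemisinin and DMSO wells, then corrected using vehicle-only plates flanking each stack. Parasite growth ran 72 h in erythrocytes before lysis.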

[16] = target: Endonuclease 4 (Escherichia coli (strain K12)) (UniProt P0A6C1); experiment: Counterscreen for APE1 Inhibitors: qHTS Validation Assay for Inhibitors of Endonuclease IV (AID 1708); further: on the % scale 0 is the no-effect control and ±100 the full control effect
How it was run: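 2 nM enzyme was preincubated with compounds for 15 min at room temperature in 50 mM Tris-HCl pH 7.5, 50 mM NaCl, 2 mM MgCl2, 1 mM DTT, 0.01% Tween-20. 50 nM THF-abasic TAMRA/BHQ-2 duplex substrate started the reaction.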

[17] = measured here: cell count channel max response
[18] = measured here: lipid channel max response

SMILES: CCN(CCCl)Cc1ccccc1Br
- outcome [1]: inactive
- outcome [2]: inactive
- outcome [3]: inactive
- activity change, negative = inhibition ([4]; at 57.5 µM (top of the series)): -2.24% (inactive)
- max response [4, 17]: 32.6%
- max response [4, 18]: 31.1%
- Potency [5]: inactive
- Potency [6]: inactive
- Potency [7]: 12.6 µM (active)
- Potency [8]: 10 µM (active)
- Potency [9]: 11.2 µM (active)
- Potency [10]: 10 µM (active)
- outcome [11]: inactive

SMILES: CO[C@H]1CC=C2CCN3CCC4=C(CC(=O)OC4)[C@]23C1
- outcome [12]: inactive
- Potency [6]: inactive
- Potency [13]: inactive
- Potency [7]: inactive
- Potency [8]: inactive
- Potency [14]: inactive
- Potency [15]: inactive
- Potency [9]: inactive
- Potency [10]: inactive
- outcome [11]: inactive

SMILES: CC(=O)c1c(O)c(C)c(O)c(Cc2c(O)c3c(c(C(=O)/C=C/c4ccccc4)c2O)OC(C)(C)C=C3)c1O
- activity change, negative = inhibition ([4]; at 57.5 µM (top of the series)): 1.99% (inactive)
- max response [4, 17]: 24.5%
- max response [4, 18]: 25.8%
- Potency [5]: inactive
- Potency [6]: 2.24 µM (active)
- Potency [16]: inactive
- Potency [13]: 3.16 µM (active)
- Potency [7]: 3.16 µM (active)
- Potency [8]: 3.98 µM (active)
- Potency [14]: 10 µM (active)
- Potency [15]: 7.94 µM (active)
- Potency [9]: 3.55 µM (active)
- Potency [10]: 5.62 µM (active)

SMILES: Clc1ccc(Cl)cc1
- activity change, negative = inhibition ([4]; at 57.5 µM (top of the series)): 0.214% (inactive)
- max response [4, 17]: 8.86%
- max response [4, 18]: 11.5%

SMILES: CCS(=O)(=O)Nc1cccc(C(=C2CCCCC2)c2cnc[nH]2)c1
- outcome [1]: inactive
- outcome [2]: inactive
- outcome [3]: inactive
- activity change, negative = inhibition ([4]; at 57.5 µM (top of the series)): 1.44% (inactive)
- max response [4, 17]: 56.8%
- max response [4, 18]: 58%
- Potency [5]: inactive
- Potency [6]: inactive
- Potency [13]: 7.08 µM (active)
- Potency [7]: 12.6 µM (active)
- Potency [8]: 11.2 µM (active)
- Potency [14]: 14.1 µM (active)
- Potency [15]: 10 µM (active)
- Potency [9]: 8.91 µM (active)
- Potency [10]: 12.6 µM (active)

SMILES: COc1ccc2c(c1)C13CCCCC1C(C2)N(C)CC3 (stereo not drawn)
- outcome [12]: inactive
- Potency [6]: inactive
- Potency [16]: inactive
- Potency [13]: 3.16 µM (active)
- Potency [14]: inactive
- Potency [9]: 0.891 µM (active)

SMILES: C[C@]12Cc3cn4c(nc3C=C1CCC1C2CC[C@@]2(C)[C@H]1CC[C@@]2(O)C#N)nc1ccccc14 (stereo partly drawn)
- Potency [5]: inactive
- Potency [6]: inactive
- Potency [16]: inactive
- Potency [13]: 1.26 µM (active)
- Potency [7]: 3.16 µM (active)
- Potency [8]: 2.82 µM (active)
- Potency [14]: 5.01 µM (active)
- Potency [15]: 3.55 µM (active)
- Potency [9]: 2.82 µM (active)
- Potency [10]: 5.62 µM (active)

SMILES: CC(C)(C)c1cc(C=C(C#N)C#N)cc(C(C)(C)C)c1O
- outcome [1]: inactive
- outcome [3]: inactive
- Potency [5]: inactive
- Potency [6]: inactive
- Potency [16]: inactive
- Potency [13]: 1.12 µM (active)
- Potency [7]: 0.891 µM (active)
- Potency [8]: 0.708 µM (active)
- Potency [14]: 1.12 µM (active)
- Potency [15]: 0.891 µM (active)
- Potency [9]: 0.355 µM (active)
- Potency [10]: 1 µM (active)

SMILES: ClC1C(Cl)C(Cl)C(Cl)C(Cl)C1Cl (stereo not drawn)
- activity change, negative = inhibition ([4]; at 57.5 µM (top of the series)): 9.37% (inactive)
- max response [4, 17]: 11.2%
- max response [4, 18]: 20.6%

SMILES: CCC1(C)CC(=O)NC(=O)C1
- activity change, negative = inhibition ([4]; at 25.7 µM (top of the series)): -1.02% (inactive)
- max response [4, 17]: -7.91%
- max response [4, 18]: -9.15%

SMILES: O=S(=O)(O)c1cc(O)ccc1O
- activity change, negative = inhibition ([4]; at 25.7 µM (top of the series)): 1.28% (inactive)
- max response [4, 17]: 11.8%
- max response [4, 18]: 12.6%

SMILES: Cc1cc(C)cc(C(=O)OC2C[C@H]3CC[C@@H](C2)N3C)c1 (stereo partly drawn)
- activity change, negative = inhibition ([4]; at 57.5 µM (top of the series)): 3% (inactive)
- max response [4, 17]: -0.988%
- max response [4, 18]: 4.22%

SMILES: CCn1cnc2c(Nc3cccc(Cl)c3)nc(N[C@@H]3CCCC[C@@H]3N)nc21
- Potency [6]: inactive
- Potency [16]: inactive
- Potency [13]: 3.16 µM (active)
- Potency [7]: 3.98 µM (active)
- Potency [8]: 2.82 µM (active)
- Potency [14]: 7.94 µM (active)
- Potency [15]: 11.2 µM (active)
- Potency [9]: 2.82 µM (active)
- Potency [10]: 8.91 µM (active)
